From PubChem BioAssay (NCI)
About 83,000 compounds went through this panel and 20% of them were active in at least one assay; those are over-represented in the sample as a whole.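 Method: cells in 96-well plates; compound added at one concentration; 48 h incubation; percent growth measured; values under 10 scored active.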 Active and inactive are the calls of the source.

Legend:
Assay in all cases: NCI-60 one-dose screen, 48 h (100 = growth as untreated, 0 = no growth, -100 = all killed)
Settings in all cases: 10 µM unless noted
SR leukemia = tested on: SR leukemia
RPMI-8226 leukemia = tested on: RPMI-8226 leukemia
OVCAR-8 ovarian = tested on: OVCAR-8 ovarian
OVCAR-5 ovarian = tested on: OVCAR-5 ovarian
OVCAR-4 ovarian = tested on: OVCAR-4 ovarian
SK-OV-3 ovarian = tested on: SK-OV-3 ovarian
IGROV1 ovarian = tested on: IGROV1 ovarian
OVCAR-3 ovarian = tested on: OVCAR-3 ovarian
HS 578T breast = tested on: HS 578T breast
NCI/ADR-RES ovarian = tested on: NCI/ADR-RES ovarian

| SMILES | growth (SR leukemia) | growth (RPMI-8226 leukemia) | growth (OVCAR-8 ovarian) | growth (OVCAR-5 ovarian) | growth (OVCAR-4 ovarian) | growth (SK-OV-3 ovarian) | growth (IGROV1 ovarian) | growth (OVCAR-3 ovarian) | growth (HS 578T breast) | growth (NCI/ADR-RES ovarian) |
| --- | --- | --- | --- | --- | --- | --- | --- | --- | --- | --- |
| C#CC(F)(F)[C@]1(O)CC[C@H]2[C@@H]3CCC4=CC(=O)CCC4=C3[C@@H](c3ccc(C(C)=O)cc3)C[C@@]21C | 7.36% (active) | 2% (active) | 90% (inactive) | 84.4% (inactive) | 76.2% (inactive) | 52.8% (inactive) | -34.3% (active) | 9.4% (active) | 76.5% (inactive) | 82.7% (inactive) |
| Cc1cc(C)nc(SC2=C(Nc3cc(Cl)ccc3O)C(=O)N(Cc3ccccc3)C2=O)n1 | 54% [30 µM] (inactive) | 36.5% [30 µM] (inactive) | 76.4% [30 µM] (inactive) | 123% [30 µM] (inactive) | 71.2% [30 µM] (inactive) | 103% [30 µM] (inactive) | 83.8% [30 µM] (inactive) | 88.3% [30 µM] (inactive) | 82.7% [30 µM] (inactive) | 74.6% [30 µM] (inactive) |
| CCCc1cc(=O)n2c(C(=O)Nc3ccc(F)cc3)c(C(=O)Nc3ccc(F)cc3)sc2n1 | 53.4% [30 µM] (inactive) | 78.2% [30 µM] (inactive) | 16.6% [30 µM] (inactive) | 74.7% [30 µM] (inactive) | 36.9% [30 µM] (inactive) | 48.5% [30 µM] (inactive) | 72.6% [30 µM] (inactive) | 35.3% [30 µM] (inactive) | 6.12% [30 µM] (active) | 33% [30 µM] (inactive) |
| O=C(/C=C/c1cc(CN2CCOCC2)c(O)c2ncccc12)c1cc(CN2CCOCC2)c(O)c2ncccc12 | 8.01% (active) | 6.02% (active) | 15.2% (inactive) | 28.3% (inactive) | 30.3% (inactive) | -21.8% (active) | 15.4% (inactive) | 23.6% (inactive) | 27.1% (inactive) | 21.4% (inactive) |
| COc1ccc(/C=C\c2cc(OC)c(OC)c(OC)c2)cc1OCC(=O)Nc1ccc2nc(C)sc2c1 | 12.2% (inactive) | -8.5% (active) | 9.11% (active) | 112% (inactive) | 43% (inactive) | 78.5% (inactive) | 25.2% (inactive) | 41.6% (inactive) | 36.4% (inactive) | 0.808% (active) |
| Cn1c(NCCc2ccc(O)c(O)c2)nc2c1c(=O)n(Cc1ccc(Cl)c(Cl)c1)c(=O)n2C | 56% (inactive) | 19.1% (inactive) | 74.4% (inactive) | 83.1% (inactive) | 52.8% (inactive) | 81% (inactive) | 32% (inactive) | 64.9% (inactive) | 75.6% (inactive) | 77.3% (inactive) |
| CSc1ccc(SC2c3ccc(C)cc3Oc3nc(N)c(C#N)c(N)c32)cc1 (stereo not drawn) | -22.9% (active) | -38% (active) | -92% (active) | -80.8% (active) | -94.8% (active) | 15.1% (inactive) | -86.2% (active) | -94.7% (active) | -8.07% (active) | -18.6% (active) |
| COc1ccc(-n2nc(C)c3c(Nc4ccc(NC(=O)Nc5cccc(C(F)(F)F)c5)cc4)ncnc32)cc1 | 21.2% (inactive) | -10.9% (active) | 2.63% (active) | 2.66% (active) | 7.24% (active) | 16.9% (inactive) | 7.48% (active) | -31.6% (active) | -6.67% (active) | 4.85% (active) |
| C=CCSSC1N=CNc2nc[nH]c21 (stereo not drawn) | 13% (inactive) | -15.1% (active) | 22.6% (inactive) | 42.7% (inactive) | 34.4% (inactive) | 8.8% (active) | 64.5% (inactive) | 32.3% (inactive) | 54.5% (inactive) | 26.5% (inactive) |
| Cc1cc(C)nc(SC2=C(Nc3cccc(Cl)c3C)C(=O)N(Cc3ccccc3)C2=O)n1 | 31.8% [30 µM] (inactive) | 12.5% [30 µM] (inactive) | 64.2% [30 µM] (inactive) | 81.8% [30 µM] (inactive) | 49% [30 µM] (inactive) | 91.6% [30 µM] (inactive) | 73% [30 µM] (inactive) | 64.6% [30 µM] (inactive) | 60.7% [30 µM] (inactive) | 52.1% [30 µM] (inactive) |
| COc1cc(-c2nc(C(=O)NCC(=O)NO)nn2-c2ccc(Cl)cc2)cc(OC)c1OC | 84.8% (inactive) | 105% (inactive) | 98.5% (inactive) | 93.3% (inactive) | 105% (inactive) | 93.3% (inactive) | 112% (inactive) | 103% (inactive) | 85.6% (inactive) | 106% (inactive) |
| COc1ccc(C(=O)c2sc3nc(C)cc(C)c3c2N)cc1OC | 83.5% (inactive) | 96% (inactive) | 65.7% (inactive) | 104% (inactive) | 85.3% (inactive) | 77.6% (inactive) | 88.8% (inactive) | 94.8% (inactive) | 91.2% (inactive) | 90.2% (inactive) |
| Cn1cc(-c2nonc2-c2cn(C)c3ccc(F)cc23)c2cc(F)ccc21 | 31.8% (inactive) | 81.4% (inactive) | 81.7% (inactive) | 92% (inactive) | 79% (inactive) | 45.1% (inactive) | 52.5% (inactive) | 23.4% (inactive) | 52.2% (inactive) | 30.9% (inactive) |
| COc1ccc(-c2cc(=O)c3c(OC)c4ccoc4cc3o2)cc1 | 82.4% (inactive) | 102% (inactive) | 99.2% (inactive) | 93.6% (inactive) | 109% (inactive) | 112% (inactive) | 113% (inactive) | 106% (inactive) | 120% (inactive) | 96.2% (inactive) |
| O=C1OCC2=C1C(c1ccncc1)c1cc3c(cc1N2CCO)OCO3 (stereo not drawn) | 122% (inactive) | 103% (inactive) | 98.8% (inactive) | 100% (inactive) | 100% (inactive) | 87.3% (inactive) | 101% (inactive) | 105% (inactive) | 87% (inactive) | 104% (inactive) |
| O=C(Cc1ccc(/C=C/C(=O)c2ncc[nH]2)cc1)Nc1ccccc1 | 1.14% (active) | -0.0972% (active) | 22.1% (inactive) | 78.5% (inactive) | 68.2% (inactive) | 75.9% (inactive) | 63.5% (inactive) | 17.7% (inactive) | 80.7% (inactive) | 31.1% (inactive) |
| O=C1NC(=Nc2ccc(O)cc2)S/C1=C\c1cccc(Cl)c1 | 23.1% (inactive) | 2.99% (active) | 84.3% (inactive) | 110% (inactive) | 90.3% (inactive) | 77.1% (inactive) | 65.7% (inactive) | 30.1% (inactive) | 63.1% (inactive) | 83.8% (inactive) |
| Cc1ccc2c(c1)C(=O)/C(=C/c1cccc(OCC(=O)c3ccc(Cl)cc3)c1)CS2 | 9.06% (active) | -27% (active) | 69.7% (inactive) | 105% (inactive) | 104% (inactive) | 115% (inactive) |  | 98.1% (inactive) | 99.9% (inactive) | 54.4% (inactive) |
| COc1cc2c(cc1O)CC[C@@H]1[C@@H]2CC[C@]2(C)[C@@H](OCCN(C)C)CC[C@@H]12 | -11.6% (active) | 5.96% (active) | 65.6% (inactive) | 78.8% (inactive) | 47% (inactive) | 63% (inactive) | 73.4% (inactive) | 12.5% (inactive) | 27% (inactive) | 17.9% (inactive) |
| O=CNc1ccc2c(c1)Cc1cccc(NC=O)c1-2 | 108% (inactive) | 103% (inactive) | 99.5% (inactive) | 89.6% (inactive) | 112% (inactive) | 104% (inactive) | 103% (inactive) | 90.2% (inactive) | 97.1% (inactive) | 99.7% (inactive) |
| O=c1nc2oc3ccc4ccccc4c3cc-2s1 | 24.3% (inactive) | 14.7% (inactive) | 29.8% (inactive) | 53.3% (inactive) | 62.5% (inactive) | 28.5% (inactive) | 37.2% (inactive) | 6% (active) | 3.65% (active) | 91.1% (inactive) |
| CC1=C[C@H]2c3c(c(O)c(O)c4oc5ccccc5c(=O)c34)[C@H](c3cc(O)c(O)c4oc5ccccc5c(=O)c34)[C@H]2C(C)(C)C1 | 0.353% (active) | 15.2% (inactive) | 1.23% (active) | 25.8% (inactive) | 1.7% (active) | -14.1% (active) | -4.25% (active) | 10.4% (inactive) | -4.62% (active) | 23.9% (inactive) |
| O=C1Nc2c(ccc(Cl)c2Cl)/C1=C\c1cc(C(F)(F)F)cc(C(F)(F)F)c1 | -41.1% (active) | 25.6% (inactive) | 27.1% (inactive) | -28.8% (active) | 9.67% (active) | 59.9% (inactive) | 3.13% (active) | -34.2% (active) | -37.6% (active) | 8.35% (active) |
| Cc1nn(-c2cc(=O)[nH]c3ccc(Cl)cc23)c(N)c1C#N | 121% (inactive) | 97.7% (inactive) | 91.6% (inactive) | 99.3% (inactive) | 89.2% (inactive) | 102% (inactive) |  | 105% (inactive) | 103% (inactive) | 97.4% (inactive) |
